Screens from PubChem BioAssay.
Many of the other results were omitted from the sample, so hits are more common in it than they were.
Tb PYK inh: blocks Trypanosoma brucei pyruvate kinase; Q57TT1; TbPYK enzyme, Kinase-Glo Plus ATP luminescence, 45 min; Potency, µM (highest dose often 76.8 µM), for inactives: at the top dose activity, negative = inhibition, actives largely listed as inhibitors; 410,000 compounds, 0.12% hits; AID 624173; further: potency means the concentration at half of the fitted maximal effect; on the % scale 0 is the no-effect control and ±100 the full control effect; nearly all actives have a fitted effect of over 50% in size
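Activity of T. brucei pyruvate kinase was followed by Kinase-Glo Plus luminescence after the enzyme reacted 45 min at room temperature with 130 uM ADP (final) and substrate. Test compounds were added before ADP at multiple concentrations.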
Sm TGR inh: S. mansoni TGR enzyme inhibition; Q962Y6; purified TGR, DTNB reduction, TNB absorbance 405 nm; Potency, µM (top dose mostly 114 µM), for inactives: at the top dose activity change, negative = inhibition, usual class: inhibitors; 360,000 compounds, 3% hits; further: potency means the concentration at half of the fitted maximal effect; on the % scale 0 is the no-effect control and ±100 the full control effect; nearly all actives have a fitted effect of over 60% in size
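TGR 20 nM + NADPH 100 uM (dispensed conc.), cpd preinc 15 min RT; start with NADPH (500 uM addition) then DTNB (15 mM addition). Kinetic TNB absorbance, 405 nm filter. Four-parameter Hill fit across titration.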
Cycloheximide cs: affects cycloheximide protein synthesis inhibition readout, counter-screen. cell reporter, cycloheximide protein synthesis inhibition counterscreen. max response, %. 300,000 compounds, 12% hits; in the data active means max response mostly above about 13%, no sharp cut-off; inactive means mostly below about 14%; further: read at 38.3 µM for the half of the compounds with a filed dose; 0% is about no effect
Shiga toxin inh: Shiga toxin inhibition | Vero cells, Shiga toxin protein synthesis inhibition reporter | inhibition, % at 38.7 µM | 290,000 compounds, 9.2% hits; in the data active means inhibition mostly above about 28%, no sharp cut-off; inactive means mostly below about 43%; further: 0% is about no effect
FBPA Giardia inh: inhibitors of Giardia lamblia fructose-1,6-bisphosphate aldolase; A8B2U2; purified Giardia FBPA; Potency, µM (doses to about 59.6 µM), for inactives: at the highest dose activity, negative = inhibition, actives largely listed as inhibitors; 290,000 compounds, 0.71% hits; further: potency means the concentration at half of the fitted maximal effect; on the % scale 0 is the no-effect control and ±100 the full control effect; nearly all actives have a fitted effect of over 55% in size
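40 nM FBPA preincubated 10 min at RT with compound (up to 57.5 uM final), then substrate plus GAPDH/TPI/NAD/arsenate coupling and diaphorase/resazurin added. Fluorescence read after 20 min at RT, 525/598 nm.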
LmPK inh: LmPK (Leishmania mexicana) enzyme inhibition; Q27686; purified LmPK, Kinase-Glo ATP luminescence, 1 h; Potency, µM (top dose mostly 57.5 µM), without a hit: at the highest dose activity change, negative = inhibition, hits mostly inhibitors; 290,000 compounds, 0.37% hits; further: potency means the concentration at half of the fitted maximal effect; on the % scale 0 is the no-effect control and ±100 the full control effect
Target sequence (Q27686 whole entry, looked up): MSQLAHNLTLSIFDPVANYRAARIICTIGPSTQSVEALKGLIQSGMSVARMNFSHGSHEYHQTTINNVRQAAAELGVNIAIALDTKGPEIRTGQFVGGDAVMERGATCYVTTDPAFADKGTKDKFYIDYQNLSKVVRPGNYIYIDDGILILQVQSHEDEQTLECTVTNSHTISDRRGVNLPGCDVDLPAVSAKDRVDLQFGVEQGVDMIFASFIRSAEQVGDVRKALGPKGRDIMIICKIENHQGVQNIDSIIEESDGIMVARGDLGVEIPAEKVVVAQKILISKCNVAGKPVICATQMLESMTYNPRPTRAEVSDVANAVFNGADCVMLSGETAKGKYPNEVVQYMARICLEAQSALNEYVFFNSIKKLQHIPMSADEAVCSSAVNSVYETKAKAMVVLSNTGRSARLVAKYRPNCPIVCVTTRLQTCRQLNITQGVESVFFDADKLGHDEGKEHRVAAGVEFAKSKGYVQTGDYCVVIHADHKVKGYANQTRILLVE
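ATP generated from ADP (0.1 mM) and PEP (0.5 mM) by 0.1 nM LmPK over 1 h at room temperature (pH 7.2 imidazole buffer) was detected by coupled luciferase luminescence. Values were normalized to uninhibited and no-enzyme wells.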
The depositor's hits bear a star; [ ] = another dose, or the depositor's remark. Unless noted, the call rests on the fitted dose curve; in most records, active means well fitted curve in the direction sought with a large enough effect; inconclusive means small, poorly fitted or top-dose-only effect, or another doubt; inactive means no such curve, though single readings can be large; an effect the other way counts as inactive or inconclusive.

COC(=O)[C@@H](NC(=O)N1CCc2nc(-c3ccc(OC)cc3C)c3c(c2C1)CO[C@@H](c1ccccc1)C3)C(C)C was read as FBPA Giardia inh 0%[12.9 µM] and LmPK inh 0%[11.5 µM].
`CCN(CC)c1ccc2cc(-c3nc4ccccc4[nH]3)c(=O)oc2c1` gave Tb PYK inh -7%, Sm TGR inh -1%, Cycloheximide cs 49*, Shiga toxin inh 81*, FBPA Giardia inh -21% and LmPK inh -4%.
Cc1ccc(N=Cc2c(O)c3ccccc3n(C)c2=O)cc1 was read as Tb PYK inh -4%, Sm TGR inh -11%, Cycloheximide cs 14*, Shiga toxin inh 59, FBPA Giardia inh -6% and LmPK inh -12%.
For CCOc1ccccc1CNC(=O)c1cc2cc(S(=O)(=O)N3CCCCC3)ccc2n1C the results were Tb PYK inh 1% and Sm TGR inh -1%.
For O=C(COC(=O)CNC(=O)c1cccc([N+](=O)[O-])c1)Nc1ccccc1OC(F)F the results were Tb PYK inh 0%, Sm TGR inh 4%, Cycloheximide cs 0, Shiga toxin inh -11, FBPA Giardia inh -1% and LmPK inh 0%.
Screening Cc1nc(-c2ccc(Cl)cc2)sc1C1(C)CC(c2ccncc2)=NO1 (stereo not drawn) returned Tb PYK inh -7%.
S=c1[nH]nc(-c2ccncc2)n1/N=C/C=C/c1ccco1 was read as Tb PYK inh inconclusive, Sm TGR inh 22µM*, Cycloheximide cs -5, Shiga toxin inh -7, FBPA Giardia inh inconclusive and LmPK inh 0%.
For CCn1c(SCc2nc(-c3ccccc3)no2)nc2ccccc21 the results were Tb PYK inh 1%, Sm TGR inh 16%, Cycloheximide cs 1, Shiga toxin inh 13, FBPA Giardia inh -6% and LmPK inh 13%.
`NC(=O)c1ccccc1NC(=O)CSC1=NCCS1` gave Tb PYK inh 7%, Sm TGR inh -3%, Cycloheximide cs 11*, Shiga toxin inh 14, FBPA Giardia inh -10% and LmPK inh 2%.
Cc1ccc(C2CC(=O)c3cnc(NC(=O)c4ccco4)nc3C2)cc1 (stereo not drawn) was read as Tb PYK inh 5%, Sm TGR inh inconclusive, Cycloheximide cs 1, Shiga toxin inh 22, FBPA Giardia inh 1% and LmPK inh -1%.
`O=C(CSc1ncccc1C(=O)O)c1ccc2ccccc2c1` gave Tb PYK inh -11%, Sm TGR inh 6%, Cycloheximide cs 45*, Shiga toxin inh 100*, FBPA Giardia inh 16% and LmPK inh -12%.
`O=C(CSc1nc2ccccc2c(=O)n1CC1CCCO1)NCCc1ccccc1` (stereo not drawn) gave Tb PYK inh -23%, Sm TGR inh 0%, Cycloheximide cs -1, Shiga toxin inh -12 and LmPK inh 1%.
`COc1ccc(-c2nn(-c3ccccc3)cc2/C=N/N2C(=O)CSC2=S)cc1` gave Tb PYK inh 2%, Sm TGR inh -5%, Cycloheximide cs 29*, Shiga toxin inh 27, FBPA Giardia inh -5% and LmPK inh 0%.
`CCCCOc1ccc(-c2nc(-c3cccnc3)no2)cc1` gave Tb PYK inh -4%, Sm TGR inh -22%, Cycloheximide cs 25*, Shiga toxin inh 80*, FBPA Giardia inh 2% and LmPK inh -1%.
For CCOC(=O)C1(C(N)=O)OC1(c1ccc(Cl)cc1)c1ccccc1Cl (stereo not drawn) the results were Tb PYK inh 4%.
N#CCCN1CCN(C(=S)c2ccc(-c3cccc(Cl)c3)o2)CC1 was read as Tb PYK inh -7%, Sm TGR inh -25%, Cycloheximide cs 45*, Shiga toxin inh 103*, FBPA Giardia inh -19% and LmPK inh 5%.
`COc1ccc(NC(=S)/N=C(\N)Nc2nc(C)c3ccccc3n2)cc1` gave Tb PYK inh -10%, Sm TGR inh 10%, Cycloheximide cs 14*, Shiga toxin inh 21, FBPA Giardia inh -8% and LmPK inh 3%.
`CC(C)(C)c1cc(-n2ccnc2)n2ncc(-c3ccc(Cl)cc3)c2n1` gave Tb PYK inh 5%, Sm TGR inh 8%, Cycloheximide cs 40*, Shiga toxin inh 59*, FBPA Giardia inh -2% and LmPK inh 2%.
Screening Cn1c2ccccc2c2cc(/C=N/NC(=O)c3cc(O)cc(O)c3)ccc21 returned Tb PYK inh -2%, Sm TGR inh -9%, Cycloheximide cs -3, Shiga toxin inh -7, FBPA Giardia inh -11% and LmPK inh 10%.
For COc1cccc(-c2nc(-c3ccc(C(=O)O)cc3)no2)c1 the results were Tb PYK inh -15%.
`O=S(=O)(NCCc1csc2nc(-c3ccc(Cl)cc3)nn12)c1ccc(Oc2ccccc2)cc1` gave Tb PYK inh -7% and Sm TGR inh 43%.
O=C(Nc1ccc(Cl)cc1)c1csc(Cc2ccccc2)n1 was read as Tb PYK inh -6%, Sm TGR inh 3%, Cycloheximide cs 37*, Shiga toxin inh 75*, FBPA Giardia inh 0% and LmPK inh -5%.
`CCOc1ccc(-c2nnc(-c3ccc(OC)cc3)o2)cc1` gave Tb PYK inh -6%, Sm TGR inh 1%, Cycloheximide cs -1, Shiga toxin inh 9, FBPA Giardia inh 5% and LmPK inh 3%.
Cc1ccc(O)c(C2=Nc3ccccc3N=C(c3cccc([N+](=O)[O-])c3)C2)c1 was read as Tb PYK inh 3%, Sm TGR inh -11%, Cycloheximide cs 38*, Shiga toxin inh 67*, FBPA Giardia inh -5% and LmPK inh -3%.
For CN1CCC2(CC1)CCN(C(=O)c1cccc(F)c1)CC2 the results were Tb PYK inh 6% and FBPA Giardia inh -1%.
Screening CCN(CC)S(=O)(=O)c1ccccc1/C=N\O returned Tb PYK inh -4%, Sm TGR inh 0%, Cycloheximide cs 29*, Shiga toxin inh 46, FBPA Giardia inh -20% and LmPK inh 3%.
Screening C/C(CC(=O)NC1CCCCC1)=N\NC(=O)c1ccccc1C returned Tb PYK inh 0%, Sm TGR inh inconclusive, Cycloheximide cs 14, Shiga toxin inh 63*, FBPA Giardia inh -1% and LmPK inh 0%.
